# Experimental data as given in ChEMBL document CHEMBL3988442, “University of Dundee, Small-Polar-MMV Screening Library” (2021).
# Among all 48,000 compounds or so, about 13,000 (27%) showed an effect of 50% or more. This is one part of the list.
# Test system: Wolbachia pipientis
# Experiment: Anti-Wolbachia Cell-Based Screen
# Assay type: functional
# Parameters: scale not given: in the data most compounds retested in dose-response had high values
# Conditions: 5 µM
row,Compound,Percent Effect [%]
1,CC(=O)N1CCN(c2ccnc(C)n2)CC(COc2ccccc2)C1 (stereo not given),112.4
2,COC1COC2(CCN(C(=O)c3ccc4ccccc4c3)CC2)C1 (stereo not given),112.4
3,O=C(O)C(F)(F)F.O=C1[C@@H]2CCN(Cc3ccoc3)C[C@@H]2OCCN1Cc1cccc(F)c1,7.665
4,C[C@]1(O)CN(Cc2ncc[nH]2)CC[C@@H]1Oc1cccc(F)c1,143.6
5,CCc1nc(C)c(C(=O)NCCNc2ncccn2)s1,-5.791
6,c1ccc(CNC[C@H]2COCc3nc4cccnc4n32)cc1,10.55
7,CC(=O)N1CCC[C@H]1C(=O)N(C)CCCOc1ccccc1,16.69
8,Cc1ccc(S(C)(=O)=O)cc1C(=O)N(C)Cc1ccco1,9.899
9,OC1(CNCCc2nc(Cc3ccccc3)no2)CNCCOC1 (stereo not given),14.79
10,O=C(C1CN(CC2CCOCC2)CC12CCOCC2)N1CCOCC1.O=C(O)C(F)(F)F (stereo not given),5.554
11,COCCN1Cc2ccccc2C2(CCN(C(=O)c3ccco3)CC2)C1,91.37
12,CC(C)OCc1ccc(CNC(=O)CC(F)(F)F)cc1,28.04
13,CNc1nc(N2CCN(Cc3ccsc3)C(CCO)C2)nc2c1CCC2 (stereo not given),-11.96
14,CS(=O)(=O)NCCC(=O)N1CCCC1c1noc(C2CC2)n1 (stereo not given),-8.062
15,COCC1c2c(cnn2CC2CC2)CCN1Cc1cc(C)on1.O=C(O)C(F)(F)F.O=C(O)C(F)(F)F (stereo not given),63.1
16,O=C(NCCn1cccc1)C1CCCOC1 (stereo not given),1.95
17,Cc1cc(C(=O)NCC2CCCC2)c(C)n1-c1cccnc1,5.973
18,CCOC(=O)N1CCN(C(=O)Cn2ccc3ncccc3c2=O)CC1,-21.73
19,O=C(NCC(O)c1cccs1)c1ccco1 (stereo not given),-9.342
20,CN1CCCC(C(=O)N2CCC(Oc3ccc(C#N)cn3)CC2)C1 (stereo not given),3.335
21,COC(=O)N1CCCCC1C(=O)N1CCCN(c2ccnc(C)c2)CC1 (stereo not given),2.606
22,CCS(=O)(=O)NC1CCCN(c2cc(C)ccc2F)C1=O (stereo not given),-7.776
23,CC(C)C(=O)N1CCCC2(CCCN2CC2CCCC2)C1.O=C(O)C(F)(F)F (stereo not given),4.18
24,Cc1nn2c(N3CCCC(C(N)=O)C3)cc(-c3ccccc3)nc2c1C (stereo not given),-84.47
25,O=C(O)C1(n2ccc(-c3ccco3)n2)CCN(Cc2cccs2)CC1,77.42
26,Oc1cc(CN2CCC(O)(Cn3ccnc3)CC2)nc2c(Cl)cccc12,-8.472
27,CC(C)c1cc(C(=O)N(c2ccc(F)cn2)C2CCOCC2)on1,-4.853

row,Compound,Percent Effect [%]
1,CCNC(c1cccnc1)c1ccc(F)c(F)c1 (stereo not given),-4.502
2,Cc1ccc(C(=O)N2CCCn3nc(CCC(=O)O)cc3C2)cc1Cl,11.92
3,N#Cc1cnc2ccccc2c1N1CCC(C(=O)O)CC1,149.3
4,CN(C)C(=O)c1cc2ncc(C(=O)NC3CCCC3)cc2n1C,130.7
5,Cc1nn(C)c2nc(N(CCOc3ccccc3)CC3CCCO3)sc12 (stereo not given),-19.55
6,CC(C)(C)CN1CCCC2(CCN(C(=O)c3cn[nH]c3)C2)C1 (stereo not given),-0.3441
7,Cc1cc(C(=O)NCCC2CCN(C)CC2)ccc1N(C)S(C)(=O)=O,-18.47
8,CN(C)c1ncc(CNC2CC(=O)N(CCc3cccc(Cl)c3)C2)s1 (stereo not given),116.6
9,COCCN(C)C(=O)c1ccccc1-n1cccn1,3.962
10,Cc1ccc(CN2CC[C@H]3[C@H](CO[C@H]3CN(C)C)C2)o1.O=C(O)C(F)(F)F.O=C(O)C(F)(F)F,-5.785
11,Cc1ccc(N2CCCN(C(=O)C(C(C)C)n3cncn3)CC2)nn1 (stereo not given),1.391
12,O=C(Cc1cccnc1)N1CCC2(CC1)CCN(C1CCOCC1)CC2.O=C(O)C(F)(F)F.O=C(O)C(F)(F)F,1.334
13,CC(CS(C)(=O)=O)N(C(=O)c1ccc(Cl)s1)C1CC1 (stereo not given),-8.906
14,CN(Cc1ccccc1F)C(=O)COC(=O)c1cc(Cl)c[nH]1,87.09
15,Cc1cc(-c2ccc(=O)n(CCNC(=O)C3CCCCC3)n2)c(C)o1,127.3
16,Cc1sc2c(C3CCCNC3)nc(Nc3cccc(F)c3)n2c1C.Cl (stereo not given),138.6
17,Cc1cccc2c1nc(CCO)n2-c1ccc(NS(C)(=O)=O)nc1,-11.32
18,Cc1c2ncn(CC(=O)c3ccccc3)c(=O)c2nn1C,11.22
19,COc1ccccc1CC(NC(=O)N1CCC[C@@H]1CO)C(C)C (stereo not given in full),-5.452
20,CCC(=O)N1CSCC1C(=O)N(C)CCc1ccccc1 (stereo not given),-0.07211
21,Cc1ncsc1CN1C[C@H](C(=O)N2CCCO2)[C@@H]2CCO[C@@H]2C1.O=C(O)C(F)(F)F.O=C(O)C(F)(F)F,-11.3
22,NC(=O)C(NCCc1ccc(Cl)s1)c1ccccc1 (stereo not given),0.1259
23,COCCN1C(=O)CC[C@@H]2[C@H]1CCN2C(=O)N(C)C,4.27
24,CO[C@H]1CN(C(=O)c2cc3ccccc3[nH]2)CC[C@H]1N,117
25,COCCN1CCc2nc(SCc3ccc(F)cc3)[nH]c(=O)c2C1,106
26,COCCNc1ccc(CNC(=O)Nc2cn[nH]c2)cc1,-8.085
27,Cc1ccc(CC(=O)N2CCc3nnc(N(C)C)cc3C2)cn1,-3.136

row,Compound,Percent Effect [%]
1,O=C(C1CCOC1)N1CCC(Cn2cc(-c3ccsc3)nn2)CC1 (stereo not given),-11.04
2,N#Cc1ccc(C(=O)N2CCCSCC2CN2CCCC2)cc1 (stereo not given),107.8
3,Cc1ccc(OCCCNC(=O)C2(C)CC(=O)N3C=CC=CC3=N2)cc1 (stereo not given),121.9
4,COC(=O)c1ccc2ccn(CC3CCCO3)c(=O)c2c1 (stereo not given),-4.095
5,CN(C)c1cnn(CC(=O)N2CCN(c3ccccc3)CC2)c(=O)c1,3.087
6,Cn1ccc(CN2CCCN(c3nccs3)CC2)cc1=O,11.25
7,CC(C)n1cc(S(=O)(=O)N2CCCCC2)cn1,6.255
8,CCCSc1ncc(-c2nccn2CCO)cn1,-55.57
9,CN1CCC(N2C[C@H](O)C[C@H]2c2nc(Cc3ccccc3)no2)CC1,-1.075
10,CC(C)Cc1noc(CNc2ccccc2CC(=O)N(C)C)n1,7.405
11,CCOCC(=O)N1Cc2[nH]nc(COCC3CC3)c2C1.O=C(O)C(F)(F)F,-0.4061
12,O=C(COC[C@@]12CCC[C@@H]1CN(C1CCCC1)C2)N1CCCC1.O=C(O)C(F)(F)F,93.22
13,COCC1c2c(cnn2C)CCN1C(=O)c1cc(C)on1.O=C(O)C(F)(F)F (stereo not given),103.5
14,Cc1nc(CSCCC(=O)NCC(=O)NC(C)C)cs1,3.002
15,CO[C@H]1CO[C@@]2(CCCN(C(=O)N3CCCC3)C2)C1,89.24
16,c1ccc(-c2cc(CN3C[C@@H]4CC[C@H](C3)N(CC3CCC3)C4)on2)cc1,10.47
17,CN1CCCN(C(=O)c2cc(CN(C)CCc3ccccc3)on2)CC1,-31.64
18,CC(NCc1nnc2n1CCCC2)c1nc(Cc2ccccc2)no1 (stereo not given),8.593
19,Cc1nn(C)c(C)c1NC(=O)CNC(c1ccccc1)C1CCCC1 (stereo not given),-3.756
20,CN(C)c1ccc(CC2CCCN(c3cnccn3)C2)nn1 (stereo not given),93.08
21,COC(=O)C1CN(Cc2ccn(-c3ccc(F)cc3)n2)C[C@@H](C)O1 (stereo not given in full),-6.737
22,Cc1ccccc1C1(CNC(=O)c2cccc(S(C)(=O)=O)c2)CC1,2.045
23,O=C(CN1CCOC1=O)N1CCc2nnc(Cc3ccccc3)n2CC1,1.802
24,Cc1ccccc1N1CCCN(C(=O)c2cn(C)c3ccccc23)CC1,5.002
25,O=C(O)C(F)(F)F.O=C(c1ccoc1)N1CC[C@H]2OCC[C@@]2(COc2ncccc2F)C1,0.551
26,COCCNC(=O)NC1(c2nc(C)no2)CCCCC1,-1.61
27,CCNc1c(C#N)c(=O)n(C)c(=O)n1C,7.391

row,Compound,Percent Effect [%]
1,CC(C)(C)C(=O)N1CC[C@@H]2[C@H](CC1)N(S(C)(=O)=O)CCS2(=O)=O,98.9
2,CCOCc1ccccc1NC(=O)NC1CCN(c2ncccn2)CC1,3.518
3,Cn1cnnc1C1CCCN(C(=O)c2ccccn2)C1 (stereo not given),140.5
4,Cc1ccc(NC2CCN(C(=O)c3ccncc3)CC2)nn1,119.5
5,Cc1ccccc1C1CN(c2cnn(C)c(=O)c2Cl)CCO1 (stereo not given),91.27
6,CCN1C(=O)COC[C@@H]1[C@H](O)c1ccc(NC(=O)COC)cc1,-2.196
7,Cc1cc(C)nc(Nc2nccnc2C2CCCN(CCO)C2)n1 (stereo not given),115.9
8,CC(C)c1ccc(C(N)c2cccs2)cc1 (stereo not given),-4.854
9,CN(Cc1cccnc1)c1nc(-c2ccccn2)nc2c1CCNCC2,-5.428
10,COc1ccc(OC)c(C2CCN(C(=O)[C@H]3CC[C@@H](O)CC3)C2)c1 (stereo not given in full),4.796
11,Cc1cccc(CCC(=O)Nc2cccnc2N2CCC(O)CC2)c1,-21.77
12,Cc1ccc(NC(=O)CCc2ccco2)cc1N1CCOC1=O,-14.01
13,COCc1nnc(C(=O)N2CC(N3CCCCC3)C2)o1,110.5
14,Cc1ccccc1CNc1nc(O)cc(C2CC(=O)N(C)C2)n1 (stereo not given),-5.04
15,O=C1CN(Cc2ccc(-c3ccccc3C(=O)O)cc2)CCN1,3.495
16,COC(=O)N1CCc2ccccc2C1C(=O)NCc1ccncc1 (stereo not given),5.289
17,CN(C)C(=O)CN1CCC2(C1)CN(CC1CCOC1)C2.O=C(O)C(F)(F)F.O=C(O)C(F)(F)F (stereo not given),-5.986
18,CCCc1cc(=O)[nH]c2nnc(SCC(=O)OC)n12,10.3
19,CS(=O)(=O)N1CC[C@H]2O[C@H](C(=O)NCCc3ccccn3)CC[C@H]21.O=C(O)C(F)(F)F,2.249
20,Cn1cc(C[C@H]2[C@H](N3CCOCC3)CCN2C(=O)c2ccc[nH]2)cn1,-3.493
21,Cc1cc(CN2CCOC(C)(C(=O)N3CCOCC3)C2)no1 (stereo not given),109.8
22,CCCOCCNc1nc2c(s1)c(C)nn2C,-0.9549
23,CC(C)N1c2sc(-c3ccsc3)nc2CC1C(=O)NC1CCCC1 (stereo not given),65.31
24,O=C(Nc1ccc(-n2cccn2)cc1)N1C[C@H](O)[C@@H](N2CCOCC2)C1,1.189
